Of roughly 8,800 targets only a part is listed; those with a hit were picked by preference. About 0.5% of all pairs of compound and target were hits. Values without a mark were called inactive.

Our source for the log2 fold change values is the supplement of paper PMC10849652.

Experiment in all cases: log2 fold change, soluble protein after heating vs DMSO (PISA); higher = thermal stabilisation; K562 lysate, 10 uM; active = over 0.2 and 3.5 SD of the protein, either way, in both replicates (recomputed)
Compound in experiment [1]: NCC(=O)Nc1ccc(-n2nc(C(F)(F)F)cc2-c2ccc3c(ccc4ccccc43)c2)cc1
The essentials:
(§1)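 Dounce homogenisation of K562 pellets in PBS pH 7.4 with 1 mM MgCl2 produced a crude extract, used at 1 mg/mL protein. Exposure to 10 μM compound lasted 30 min, and aliquots were then heated for 3 min across 48°C-58°C, pooled and brought to 0.5% NP-40 at 4°C. The supernatant after 21,000xg for 90 min was quantified by TMTpro 16plex LC-MS/MS with channel sums equalised. Duplicate values are given as log-two fold change in thermal stability relative to solvent controls.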

Compound in experiment [2]: O=C(CCCCCCC(=O)Nc1ccccc1)NO [vorinostat]
The essentials: as §1

Compound in experiment [3]: O=C(O)c1ccc2c(c1)nc(Nc1cccc(Cl)c1)c1ccncc12 [silmitasertib]
The procedure, abridged: as §1

Compound in experiment [4]: O=C1NC(=O)C(c2cnc3ccccn23)=C1c1cn2c3c(cc(F)cc13)CN(C(=O)N1CCCCC1)CC2
The procedure, abridged:
as §1

Compound in experiment [5]: c1cn2cc(-c3ccc4cn[nH]c4c3)nc(Nc3ccc(N4CCOCC4)cc3)c2n1 [entospletinib]
The essentials:
as §1

Chain of UniProt Q14203 (Q14203 whole entry, looked up): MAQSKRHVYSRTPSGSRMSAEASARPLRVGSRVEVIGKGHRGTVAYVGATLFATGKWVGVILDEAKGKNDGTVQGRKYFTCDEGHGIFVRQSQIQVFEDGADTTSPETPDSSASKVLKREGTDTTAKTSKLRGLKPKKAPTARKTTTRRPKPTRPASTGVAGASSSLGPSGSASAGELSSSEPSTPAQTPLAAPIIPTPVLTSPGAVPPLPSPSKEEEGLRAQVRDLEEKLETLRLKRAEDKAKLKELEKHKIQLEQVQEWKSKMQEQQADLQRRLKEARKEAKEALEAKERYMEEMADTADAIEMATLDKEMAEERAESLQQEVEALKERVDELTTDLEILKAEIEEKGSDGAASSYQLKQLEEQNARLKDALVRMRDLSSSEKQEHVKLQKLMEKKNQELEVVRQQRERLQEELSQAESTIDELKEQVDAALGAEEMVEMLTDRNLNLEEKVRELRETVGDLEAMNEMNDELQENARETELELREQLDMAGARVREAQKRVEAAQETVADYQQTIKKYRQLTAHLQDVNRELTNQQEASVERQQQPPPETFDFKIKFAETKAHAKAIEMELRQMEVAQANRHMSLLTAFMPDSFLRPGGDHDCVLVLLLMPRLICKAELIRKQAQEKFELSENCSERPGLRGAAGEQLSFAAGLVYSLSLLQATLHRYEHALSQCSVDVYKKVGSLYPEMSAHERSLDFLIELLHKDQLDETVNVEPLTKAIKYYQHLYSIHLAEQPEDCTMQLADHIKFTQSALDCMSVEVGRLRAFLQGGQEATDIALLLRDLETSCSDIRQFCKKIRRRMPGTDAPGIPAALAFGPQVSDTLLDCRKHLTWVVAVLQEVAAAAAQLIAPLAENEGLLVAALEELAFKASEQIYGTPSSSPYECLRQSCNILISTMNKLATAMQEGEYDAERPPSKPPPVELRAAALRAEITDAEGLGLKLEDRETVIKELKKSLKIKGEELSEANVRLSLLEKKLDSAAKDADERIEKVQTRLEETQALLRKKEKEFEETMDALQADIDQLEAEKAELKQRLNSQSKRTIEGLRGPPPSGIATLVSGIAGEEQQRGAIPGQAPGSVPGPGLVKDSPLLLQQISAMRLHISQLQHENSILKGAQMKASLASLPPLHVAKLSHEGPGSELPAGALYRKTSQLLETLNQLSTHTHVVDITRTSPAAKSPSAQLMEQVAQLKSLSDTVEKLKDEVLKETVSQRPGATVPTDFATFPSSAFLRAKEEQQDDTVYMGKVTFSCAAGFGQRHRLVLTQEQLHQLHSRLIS
Chain of UniProt Q07973 (Q07973 whole entry, looked up): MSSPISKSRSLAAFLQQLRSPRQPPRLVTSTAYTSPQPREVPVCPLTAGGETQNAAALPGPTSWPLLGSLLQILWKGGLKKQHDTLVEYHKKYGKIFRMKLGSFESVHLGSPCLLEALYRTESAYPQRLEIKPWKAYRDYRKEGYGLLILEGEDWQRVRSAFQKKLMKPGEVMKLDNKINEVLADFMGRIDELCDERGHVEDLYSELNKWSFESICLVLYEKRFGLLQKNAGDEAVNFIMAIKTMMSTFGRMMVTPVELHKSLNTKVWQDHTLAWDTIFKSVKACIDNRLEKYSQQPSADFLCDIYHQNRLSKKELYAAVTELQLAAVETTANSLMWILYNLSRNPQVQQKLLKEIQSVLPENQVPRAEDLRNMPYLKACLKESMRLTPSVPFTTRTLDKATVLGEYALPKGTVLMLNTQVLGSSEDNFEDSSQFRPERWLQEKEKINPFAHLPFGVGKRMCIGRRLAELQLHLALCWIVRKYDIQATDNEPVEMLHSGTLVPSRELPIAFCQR
Chain of UniProt Q6P3S1 (Q6P3S1 whole entry, looked up): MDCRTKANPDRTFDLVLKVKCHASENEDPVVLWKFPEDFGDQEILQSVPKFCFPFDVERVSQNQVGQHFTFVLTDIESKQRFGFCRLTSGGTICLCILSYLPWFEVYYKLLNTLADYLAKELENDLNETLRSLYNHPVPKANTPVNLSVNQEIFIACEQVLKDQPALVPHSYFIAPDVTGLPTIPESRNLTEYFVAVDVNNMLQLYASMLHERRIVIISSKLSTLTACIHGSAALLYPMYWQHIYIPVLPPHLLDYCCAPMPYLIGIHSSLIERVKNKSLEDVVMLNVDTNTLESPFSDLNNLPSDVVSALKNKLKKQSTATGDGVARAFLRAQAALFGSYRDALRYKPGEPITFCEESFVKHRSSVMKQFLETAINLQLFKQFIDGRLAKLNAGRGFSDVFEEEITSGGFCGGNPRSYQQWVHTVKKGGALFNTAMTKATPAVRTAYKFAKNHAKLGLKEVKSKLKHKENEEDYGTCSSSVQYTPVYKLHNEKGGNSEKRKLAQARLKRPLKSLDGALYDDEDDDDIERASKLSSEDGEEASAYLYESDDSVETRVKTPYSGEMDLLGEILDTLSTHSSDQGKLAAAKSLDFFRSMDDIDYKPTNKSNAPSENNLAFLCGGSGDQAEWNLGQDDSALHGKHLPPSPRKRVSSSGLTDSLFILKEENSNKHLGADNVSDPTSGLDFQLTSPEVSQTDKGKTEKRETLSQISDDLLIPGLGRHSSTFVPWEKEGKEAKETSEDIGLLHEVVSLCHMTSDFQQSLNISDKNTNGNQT
Chain of UniProt Q9Y2V7 (Q9Y2V7 whole entry, looked up): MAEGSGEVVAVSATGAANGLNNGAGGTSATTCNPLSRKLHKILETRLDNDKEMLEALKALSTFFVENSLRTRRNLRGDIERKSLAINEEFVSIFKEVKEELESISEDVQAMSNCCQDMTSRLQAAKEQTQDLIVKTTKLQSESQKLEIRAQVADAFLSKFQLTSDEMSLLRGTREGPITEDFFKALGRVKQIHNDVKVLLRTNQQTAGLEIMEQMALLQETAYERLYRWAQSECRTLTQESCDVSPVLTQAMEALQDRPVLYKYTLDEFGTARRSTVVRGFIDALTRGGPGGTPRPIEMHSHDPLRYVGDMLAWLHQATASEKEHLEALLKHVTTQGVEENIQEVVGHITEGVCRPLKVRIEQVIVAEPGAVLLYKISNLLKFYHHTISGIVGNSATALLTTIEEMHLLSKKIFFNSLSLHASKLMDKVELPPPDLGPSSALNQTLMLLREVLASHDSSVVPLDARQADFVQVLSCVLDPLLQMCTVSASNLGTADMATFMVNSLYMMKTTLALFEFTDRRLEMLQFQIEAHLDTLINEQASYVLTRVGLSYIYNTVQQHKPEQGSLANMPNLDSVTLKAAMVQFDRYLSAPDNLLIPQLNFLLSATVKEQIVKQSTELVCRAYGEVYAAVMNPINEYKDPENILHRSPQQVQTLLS
Chain of UniProt Q8TB03 (Q8TB03 whole entry, looked up): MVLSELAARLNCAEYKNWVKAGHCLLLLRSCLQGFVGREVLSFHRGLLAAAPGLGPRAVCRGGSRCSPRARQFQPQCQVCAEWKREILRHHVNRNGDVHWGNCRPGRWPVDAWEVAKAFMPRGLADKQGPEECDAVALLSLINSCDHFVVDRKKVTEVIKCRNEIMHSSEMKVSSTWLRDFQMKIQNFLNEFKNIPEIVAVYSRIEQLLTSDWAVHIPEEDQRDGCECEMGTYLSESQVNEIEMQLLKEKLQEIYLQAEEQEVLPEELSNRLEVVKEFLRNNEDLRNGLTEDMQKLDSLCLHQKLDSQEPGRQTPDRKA
Chain of UniProt Q96KP4 (Q96KP4 whole entry, looked up): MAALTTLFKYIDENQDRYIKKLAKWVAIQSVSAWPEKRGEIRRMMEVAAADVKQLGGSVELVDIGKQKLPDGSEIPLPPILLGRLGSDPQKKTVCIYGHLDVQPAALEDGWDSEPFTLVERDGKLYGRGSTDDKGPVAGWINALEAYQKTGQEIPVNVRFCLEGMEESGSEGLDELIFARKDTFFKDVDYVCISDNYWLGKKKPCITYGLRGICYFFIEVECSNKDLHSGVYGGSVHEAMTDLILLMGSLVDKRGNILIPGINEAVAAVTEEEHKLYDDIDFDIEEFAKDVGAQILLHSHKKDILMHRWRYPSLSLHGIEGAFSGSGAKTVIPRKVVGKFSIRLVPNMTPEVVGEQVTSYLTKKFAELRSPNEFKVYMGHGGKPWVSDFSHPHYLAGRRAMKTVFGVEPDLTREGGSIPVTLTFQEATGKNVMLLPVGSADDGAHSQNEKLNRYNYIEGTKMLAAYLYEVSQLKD
Chain of UniProt Q9UHI6 (Q9UHI6 whole entry, looked up): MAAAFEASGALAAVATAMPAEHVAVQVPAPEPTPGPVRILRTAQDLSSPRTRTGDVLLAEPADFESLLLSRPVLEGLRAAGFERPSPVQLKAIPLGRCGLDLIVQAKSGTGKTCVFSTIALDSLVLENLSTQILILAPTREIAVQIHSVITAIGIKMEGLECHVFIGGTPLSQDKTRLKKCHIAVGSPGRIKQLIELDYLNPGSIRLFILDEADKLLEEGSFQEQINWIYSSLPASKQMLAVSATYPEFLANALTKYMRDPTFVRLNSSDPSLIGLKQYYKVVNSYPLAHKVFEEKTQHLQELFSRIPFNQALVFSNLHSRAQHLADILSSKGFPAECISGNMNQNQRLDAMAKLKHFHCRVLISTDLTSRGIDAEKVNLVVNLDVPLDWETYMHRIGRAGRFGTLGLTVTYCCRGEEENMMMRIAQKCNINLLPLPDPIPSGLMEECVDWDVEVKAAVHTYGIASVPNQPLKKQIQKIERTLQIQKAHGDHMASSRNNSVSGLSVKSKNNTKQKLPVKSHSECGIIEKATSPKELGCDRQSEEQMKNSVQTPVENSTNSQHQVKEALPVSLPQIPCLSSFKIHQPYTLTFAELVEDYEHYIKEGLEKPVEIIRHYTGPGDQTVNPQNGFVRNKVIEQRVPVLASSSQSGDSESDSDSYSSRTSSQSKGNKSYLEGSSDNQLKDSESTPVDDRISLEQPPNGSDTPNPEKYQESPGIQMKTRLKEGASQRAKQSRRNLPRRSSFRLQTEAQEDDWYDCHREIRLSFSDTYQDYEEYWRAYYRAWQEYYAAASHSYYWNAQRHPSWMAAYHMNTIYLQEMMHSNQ
Chain of UniProt Q9H5X1 (Q9H5X1 whole entry, looked up): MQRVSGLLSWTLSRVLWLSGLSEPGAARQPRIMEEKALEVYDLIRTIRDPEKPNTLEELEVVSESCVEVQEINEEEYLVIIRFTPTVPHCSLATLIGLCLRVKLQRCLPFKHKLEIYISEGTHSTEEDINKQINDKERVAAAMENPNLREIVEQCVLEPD

Consider DENND1B (UniProt Q6P3S1), for which the log2 fold change in experiment [1] is -0.063; in experiment [2], -1.3 (active); in experiment [3] it was 0.28; in experiment [4], -0.076.

For CLASP1 isoform 4 (UniProt Q7Z460), the log2 fold change in experiment [1] was -0.214; in experiment [2], 0.167; in experiment [3], 0.06.

DBF4 (UniProt Q9UBU7): the log2 fold change in experiment [1] was 0.059; in experiment [2], -0.226; in experiment [3] it was -0.138; in experiment [4] it was 0.028; in experiment [5], 0.002.

Take DNAH5 (UniProt Q8TE73): the log2 fold change in experiment [1] is 0.008; in experiment [2] it was 0.113; in experiment [3], -0.179.

In the case of DCTN1 isoform 4 (UniProt Q14203), the log2 fold change was 0.144 in experiment [1]; -0.143 in experiment [2]; -0.027 in experiment [3]; 0.011 in experiment [4]; -0.085 in experiment [5].

With CKAP2 (UniProt Q8WWK9), the log2 fold change is 0.434 (active) in experiment [1]; 0.011 in experiment [2]; -0.013 in experiment [3]; -0.044 in experiment [4]; 0.033 in experiment [5].

Regarding DLG3 isoform 2 (UniProt Q92796), the log2 fold change in experiment [1] was 0.067; in experiment [2], -0.023; in experiment [3], -0.025; in experiment [4], -0.036; in experiment [5] it was -0.007.

Consider CXorf38 (UniProt Q8TB03), for which the log2 fold change is 0.092 in experiment [1]; -0.227 (active) in experiment [2]; -0.013 in experiment [3]; 0.042 in experiment [4]; -0.073 in experiment [5].

Consider CNDP2 (UniProt Q96KP4), for which the log2 fold change is 0.023 in experiment [1]; 0.133 in experiment [2]; -0.025 in experiment [3]; -0.008 in experiment [4]; 0.01 in experiment [5].

Turning to DCP1A (UniProt Q9NPI6), the log2 fold change in experiment [1] was -0.03; in experiment [2] it was -0.234 (active); in experiment [3] it was 0.022; in experiment [4] it was 0.011; in experiment [5] it was 0.027.

For CHURC1 isoform 2 (UniProt Q8WUH1), the log2 fold change in experiment [1] is -0.048; in experiment [2], 0.285 (active); in experiment [3] it was -0.039; in experiment [4] it was -0.043; in experiment [5] it was -0.128.

Take DENND6A (UniProt Q8IWF6): the log2 fold change in experiment [1] was -0.049; in experiment [2], -0.38 (active); in experiment [3], 0.1; in experiment [4] it was -0.07; in experiment [5], -0.051.

CMPK2 (UniProt Q5EBM0): the log2 fold change in experiment [1] was -0.002; in experiment [2], -0.323 (active); in experiment [3], 0.005; in experiment [4], 0.064; in experiment [5] it was 0.

As to DPY19L3 (UniProt Q6ZPD9), the log2 fold change in experiment [1] was -0.085; in experiment [2] it was 0.219; in experiment [3] it was 0.108; in experiment [4], 0.035; in experiment [5] it was -0.024.

For COG5 isoform 2 (UniProt Q9UP83), the log2 fold change in experiment [1] was -0.005; in experiment [2], -0.342 (active); in experiment [3], 0.073; in experiment [4], -0.029; in experiment [5], 0.038.

CTNNBL1 (UniProt Q8WYA6): the log2 fold change in experiment [1] is -0.026; in experiment [2] it was -0.046; in experiment [3], -0.044; in experiment [4], -0.025; in experiment [5], -0.011.

As for COX20 isoform 2 (UniProt Q5RI15), the log2 fold change is -0.016 in experiment [1]; -0.079 in experiment [2]; 0.011 in experiment [3]; -0.037 in experiment [4]; 0.026 in experiment [5].

As for CYP51A1 (UniProt Q16850), the log2 fold change was -0.065 in experiment [1]; 0.017 in experiment [2]; -0.084 in experiment [3]; 0.864 (active) in experiment [4]; 0.024 in experiment [5].

In the case of CYP24A1 (UniProt Q07973), the log2 fold change in experiment [1] was 0.187; in experiment [2], 0.119; in experiment [3], 0.019; in experiment [4] it was 0.081; in experiment [5] it was 0.002.

For the target DDX20 (UniProt Q9UHI6), the log2 fold change in experiment [1] was 0.007; in experiment [2], -0.348 (active); in experiment [3], 0.069; in experiment [4], 0.022; in experiment [5], -0.008.

For CIAO2A (UniProt Q9H5X1), the log2 fold change in experiment [1] was 0.021; in experiment [2], 0.368 (active); in experiment [3], -0.016; in experiment [4], -0.037; in experiment [5] it was 0.009.

Turning to COG6 (UniProt Q9Y2V7), the log2 fold change is 0.021 in experiment [1]; -0.254 (active) in experiment [2]; 0.072 in experiment [3]; 0.09 in experiment [4]; 0.026 in experiment [5].

Regarding DIAPH3 (UniProt Q9NSV4), the log2 fold change in experiment [1] is -0.047; in experiment [2], -0.584 (active); in experiment [3], 0.067; in experiment [4], -0.006; in experiment [5], -0.017.

As for DNAH10 (UniProt Q8IVF4), the log2 fold change in experiment [1] is 0.103; in experiment [2], 0.065; in experiment [3] it was 0; in experiment [4] it was 0.069; in experiment [5], 0.065.

For DOK1 (UniProt Q99704), the log2 fold change was -0.036 in experiment [1]; -0.297 (active) in experiment [2]; -0.043 in experiment [3]; -0.012 in experiment [4]; -0.011 in experiment [5].
